# Experimental data taken from PubChem BioAssay (NCATS).
# Values joined by “and” are separate entries in the source; they are usually repeats but may differ in a detail not shown here. Equal entries are not always repeated. Results filed as inconclusive are left out. Where a call stands in place of a potency, no number is given. Active and inactive are the calls of the source. Unless noted, calls follow the shape of the full dose curve.
# Assays:
# [1] = target: 3',5'-cyclic-AMP phosphodiesterase 4B (Homo sapiens) (UniProt Q07343); assay: qHTS Assay for Inhibitors of PDE-IV (AID 607; active = well fitted activation curve with a large enough effect in the main read-out, with a control signal flat, not every such curve was filed as active)
# Chain of 3',5'-cyclic-AMP phosphodiesterase 4B (Homo sapiens) (Q07343 whole entry, looked up): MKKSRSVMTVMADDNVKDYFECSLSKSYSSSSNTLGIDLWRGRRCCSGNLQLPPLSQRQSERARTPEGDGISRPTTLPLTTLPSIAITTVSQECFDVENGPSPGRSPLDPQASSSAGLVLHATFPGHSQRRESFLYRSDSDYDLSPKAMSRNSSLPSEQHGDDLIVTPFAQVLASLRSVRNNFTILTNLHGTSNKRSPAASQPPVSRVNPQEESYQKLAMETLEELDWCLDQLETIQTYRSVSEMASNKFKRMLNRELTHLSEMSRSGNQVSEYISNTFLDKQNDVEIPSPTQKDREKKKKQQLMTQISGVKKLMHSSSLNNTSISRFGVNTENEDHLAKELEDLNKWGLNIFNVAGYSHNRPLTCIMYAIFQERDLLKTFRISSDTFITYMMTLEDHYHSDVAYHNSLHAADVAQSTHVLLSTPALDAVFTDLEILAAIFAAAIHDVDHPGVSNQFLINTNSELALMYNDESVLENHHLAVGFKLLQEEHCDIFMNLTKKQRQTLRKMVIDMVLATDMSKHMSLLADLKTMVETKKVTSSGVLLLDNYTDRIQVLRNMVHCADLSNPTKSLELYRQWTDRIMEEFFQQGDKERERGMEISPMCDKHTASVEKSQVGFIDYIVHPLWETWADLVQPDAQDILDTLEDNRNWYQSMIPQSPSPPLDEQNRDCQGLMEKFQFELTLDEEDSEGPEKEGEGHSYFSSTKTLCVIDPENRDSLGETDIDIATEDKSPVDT
# Method in brief: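 The readout is membrane depolarisation from a cAMP-sensing CNG channel, detected with a potential dye at ex 535/em 590. Cells were HEK293-derived (endogenous PDE-IV) at 1000 cells/well, titrated up to 22.9 uM final.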
# [2] = target: Cytochrome P450 2C9 (Homo sapiens) (UniProt P11712); assay: qHTS Assay for Inhibitors and Substrates of Cytochrome P450 2C9 (AID 883; active = well fitted inhibition curve with a large enough effect; also: nearly all actives have a fitted effect of over 60% in size; also: potency is read from the fitted curve at half-maximal effect)
# Chain of Cytochrome P450 2C9 (Homo sapiens) (P11712 whole entry, looked up): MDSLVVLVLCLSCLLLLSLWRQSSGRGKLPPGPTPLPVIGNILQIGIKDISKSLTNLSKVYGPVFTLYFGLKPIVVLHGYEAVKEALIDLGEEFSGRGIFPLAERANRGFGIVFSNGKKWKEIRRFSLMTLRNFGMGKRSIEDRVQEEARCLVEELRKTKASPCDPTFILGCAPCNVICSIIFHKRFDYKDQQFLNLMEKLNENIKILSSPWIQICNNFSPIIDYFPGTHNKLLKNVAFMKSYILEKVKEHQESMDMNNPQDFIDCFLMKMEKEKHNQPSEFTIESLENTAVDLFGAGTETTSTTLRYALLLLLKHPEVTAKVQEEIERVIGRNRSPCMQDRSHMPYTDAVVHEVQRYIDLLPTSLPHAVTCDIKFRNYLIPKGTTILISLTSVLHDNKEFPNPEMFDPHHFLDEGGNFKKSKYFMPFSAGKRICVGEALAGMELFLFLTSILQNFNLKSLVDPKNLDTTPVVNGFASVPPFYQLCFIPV
# Method in brief: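 Signal: luciferase luminescence reporting luciferin produced by CYP2C9. Conditions: 10nM enzyme, Luciferin-H 100uM at KM, 25mM KPO4, 37C, 60 min NADPH-driven reaction. Reference: 57uM sulphaphenazole as 100% inhibition.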
# [3] = target: Bile acid receptor (Homo sapiens) (UniProt Q96RI1); assay: qHTS assay for small molecule antagonists of farnesoid X receptor signaling (AID 588526)
# Chain of Bile acid receptor (Homo sapiens) (Q96RI1 whole entry, looked up): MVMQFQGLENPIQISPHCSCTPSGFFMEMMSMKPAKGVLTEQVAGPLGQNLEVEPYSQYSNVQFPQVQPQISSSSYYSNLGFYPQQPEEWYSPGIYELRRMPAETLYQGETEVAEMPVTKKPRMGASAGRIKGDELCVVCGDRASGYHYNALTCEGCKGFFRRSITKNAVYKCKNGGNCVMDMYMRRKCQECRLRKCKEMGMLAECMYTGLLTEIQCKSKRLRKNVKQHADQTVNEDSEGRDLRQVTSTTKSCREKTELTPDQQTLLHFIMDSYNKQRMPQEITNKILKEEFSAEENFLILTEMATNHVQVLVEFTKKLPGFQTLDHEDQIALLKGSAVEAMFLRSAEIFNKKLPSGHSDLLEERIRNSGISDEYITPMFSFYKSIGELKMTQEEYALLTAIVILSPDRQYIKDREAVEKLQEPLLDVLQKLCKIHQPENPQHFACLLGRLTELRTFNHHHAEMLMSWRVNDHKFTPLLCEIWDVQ
# Method in brief: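 Antagonist mode: titrated compounds tested against chenodeoxycholic acid stimulation (normalized to 50 uM CDCA and DMSO) in GeneBLAzer HEK293T cells for 16 h. Beta-lactamase read by CCF4 fluorescence; IC50 from Hill fits.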
# [4] = target: Glucocorticoid receptor (Homo sapiens) (UniProt P04150); assay: qHTS assay for small molecule antagonists of glucocorticoid receptor signaling (AID 588533; active = well fitted inhibition curve with a large enough effect in the signal ratio, with a control signal flat, not every such curve was filed as active; the % refers to the signal ratio; also: potency is read from the fitted curve at half-maximal effect)
# Chain of Glucocorticoid receptor (Homo sapiens) (P04150 whole entry, looked up): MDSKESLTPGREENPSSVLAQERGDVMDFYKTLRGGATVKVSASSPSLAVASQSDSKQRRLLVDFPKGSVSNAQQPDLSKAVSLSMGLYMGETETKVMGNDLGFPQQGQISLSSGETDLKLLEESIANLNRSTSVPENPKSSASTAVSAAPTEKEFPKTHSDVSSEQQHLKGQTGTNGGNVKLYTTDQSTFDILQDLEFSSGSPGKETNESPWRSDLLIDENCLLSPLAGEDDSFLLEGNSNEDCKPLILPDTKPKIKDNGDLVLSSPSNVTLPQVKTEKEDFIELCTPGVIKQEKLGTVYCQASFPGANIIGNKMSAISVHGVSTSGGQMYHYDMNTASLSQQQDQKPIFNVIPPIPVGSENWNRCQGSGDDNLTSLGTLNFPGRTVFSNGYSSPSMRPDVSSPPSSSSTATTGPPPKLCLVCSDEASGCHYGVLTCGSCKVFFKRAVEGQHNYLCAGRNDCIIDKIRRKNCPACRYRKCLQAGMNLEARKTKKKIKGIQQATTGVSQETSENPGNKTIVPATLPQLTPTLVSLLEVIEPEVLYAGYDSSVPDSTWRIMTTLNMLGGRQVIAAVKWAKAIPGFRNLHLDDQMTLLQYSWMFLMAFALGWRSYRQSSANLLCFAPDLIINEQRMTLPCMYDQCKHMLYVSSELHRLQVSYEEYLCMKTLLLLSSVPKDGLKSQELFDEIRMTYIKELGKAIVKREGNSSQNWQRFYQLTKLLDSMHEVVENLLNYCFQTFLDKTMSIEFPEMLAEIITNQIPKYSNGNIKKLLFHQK
# Method in brief: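 Antagonist-mode qHTS: compound titrations added to GRE-bla HeLa cells, then dexamethasone 2 nM final; 18 h, 37 C. CCF4 FRET fluorescence normalized to dexamethasone and DMSO; IC50 from Hill fit.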
# [5] = target: Vitamin D3 receptor (Homo sapiens) (UniProt P11473); assay: qHTS assay for small molecule antagonists of vitamin D receptor signaling (AID 588541);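 also: receptor activated by calcitriol during compound treatment; series mostly up to about 77 µM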
# Chain of Vitamin D3 receptor (Homo sapiens) (P11473 whole entry, looked up): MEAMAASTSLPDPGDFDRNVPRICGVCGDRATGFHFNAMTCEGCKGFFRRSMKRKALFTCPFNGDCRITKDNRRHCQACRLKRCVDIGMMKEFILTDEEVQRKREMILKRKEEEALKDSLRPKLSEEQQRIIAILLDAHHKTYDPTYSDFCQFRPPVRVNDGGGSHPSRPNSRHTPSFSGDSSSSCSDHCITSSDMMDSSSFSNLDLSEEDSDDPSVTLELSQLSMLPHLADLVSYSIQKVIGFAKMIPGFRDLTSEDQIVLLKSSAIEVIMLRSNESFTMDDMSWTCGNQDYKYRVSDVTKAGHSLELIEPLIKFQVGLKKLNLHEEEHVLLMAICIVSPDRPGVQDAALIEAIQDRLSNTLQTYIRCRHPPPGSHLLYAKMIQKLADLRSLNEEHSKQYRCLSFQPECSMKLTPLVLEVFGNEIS
# Method in brief: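 VDR-UAS-bla HEK293T cells in 2% charcoal-stripped FBS were stimulated with 1-alpha,25-dihydroxyvitamin D3 (3 nM final) plus compound for 16 h at 37 C. The beta-lactamase CCF4 readout was normalized to 50 nM agonist and DMSO, and Hill fits gave IC50.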
# [6] = target: Vitamin D3 receptor (Homo sapiens) (UniProt P11473); assay: qHTS assay for small molecule agonists of vitamin D receptor signaling (AID 588543)
# Method in brief: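 Reporter cells (HEK293T, VDR-UAS-bla) were seeded in medium with 2% charcoal-stripped serum and incubated 5 h, then compounds in concentration series were added for 16 h at 37 °C. Stimulation was scaled between DMSO basal and 50 nM 1α,25-dihydroxyvitamin D3.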
# [7] = qHTS assay for small molecule agonists of retinoid X receptor alpha signaling (AID 588544); settings: HEK293T RXRa-UAS-bla, beta-lactamase reporter, 18 h; 530 nm emission
# [8] = qHTS assay for small molecule antagonists of retinoid X receptor alpha signaling (AID 588546; active = well fitted inhibition curve with a large enough effect in the signal ratio, with a control signal flat, not every such curve was filed as active; the % refers to the signal ratio;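 also: cells stimulated with 9-cis-retinoic acid as agonist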); settings: HEK293T RXRa-UAS-bla, beta-lactamase ratio, antagonist mode; measured here: W530 green channel, cytotoxicity proxy
# Method in brief: (§1)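 Beta-lactamase reporter inhibition, read as CCF4 fluorescence ratio (ex 405, em 460/530 nm) after 2 h at RT. HEK293T UAS-bla cells, 2500/well, were stimulated with 9-cis-RA at 500 or 100 nM final alongside test compound for 18 h at 37 C.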
# [9] = target: Retinoic acid receptor RXR-alpha (Homo sapiens) (UniProt P19793); assay: as above; settings: HEK293T RXRa-UAS-bla, beta-lactamase ratio, antagonist mode
# Chain of Retinoic acid receptor RXR-alpha (Homo sapiens) (P19793 whole entry, looked up): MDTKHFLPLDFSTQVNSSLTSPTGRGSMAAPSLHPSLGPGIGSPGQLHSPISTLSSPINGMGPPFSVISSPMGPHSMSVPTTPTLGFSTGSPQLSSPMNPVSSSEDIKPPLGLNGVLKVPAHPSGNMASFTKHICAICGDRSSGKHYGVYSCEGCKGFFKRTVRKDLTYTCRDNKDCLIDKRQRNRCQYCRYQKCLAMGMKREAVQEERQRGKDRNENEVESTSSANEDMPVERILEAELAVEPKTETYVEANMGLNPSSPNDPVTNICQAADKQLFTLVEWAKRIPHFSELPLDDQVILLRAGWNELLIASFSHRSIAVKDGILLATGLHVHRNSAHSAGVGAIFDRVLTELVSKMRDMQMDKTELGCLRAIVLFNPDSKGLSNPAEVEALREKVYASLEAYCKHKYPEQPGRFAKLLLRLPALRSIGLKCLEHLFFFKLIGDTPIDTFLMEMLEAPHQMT
# Method in brief: as §1
# [10] = qHTS assay for small molecule activators of the p53 signaling pathway (AID 651743; active = well fitted activation curve with a large enough effect in the signal ratio, not every such curve was filed as active; the % refers to the signal ratio; also: series mostly up to about 92 µM); settings: HCT-116 p53RE-bla, beta-lactamase FRET ratio, 16 h; activation: stronger effect = higher value
# Method in brief: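 HCT-116 p53RE-bla, 4,000 cells/well; 5 h settle; cpd/DMSO 16 h, 37 C; LiveBLAzer B/G 2 h RT; fluorescence intensity.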
# [11] = qHTS assay for small molecule activators of the nuclear factor-kappa B (NF-kB) signaling pathway (AID 651749; active = well fitted activation curve with a large enough effect in the signal ratio; the % refers to the signal ratio; also: series mostly up to about 77 µM); settings: NF-kB-bla ME-180 cells, beta-lactamase FRET ratio, 16 h; stronger effect = higher value
# Method in brief: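 Incubation lasted 16 hr at 37C in 5% CO2 after 23 nL compound addition to ME-180 NF-kB-bla cells. Activation appears as beta-lactamase-mediated FRET loss.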
# [12] = qHTS assay for small molecule agonists of the antioxidant response element (ARE) signaling pathway (AID 651741; active = well fitted activation curve with a large enough effect in the signal ratio; the % refers to the signal ratio; also: potency is read from the fitted curve at half-maximal effect)
# Method in brief: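 HepG2 ARE-bla cells plated at 2,000 cells/well and incubated 5 h at 37 C/5% CO2 received 23 nL compound in DMSO. After 16 h at 37 C, LiveBLAzer B/G FRET substrate was applied for 2 h at room temperature and fluorescence read.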
# [13] = target: Tumor necrosis factor (Homo sapiens) (UniProt P01375); assay: qHTS assay to identify small molecules that stimulate Tumor Necrosis Factor-alpha (TNF-alpha) secretion (AID 651757; active = well fitted curve in the direction sought with a large enough effect in the signal ratio; the % refers to the signal ratio)
# Chain of Tumor necrosis factor (Homo sapiens) (P01375 whole entry, looked up): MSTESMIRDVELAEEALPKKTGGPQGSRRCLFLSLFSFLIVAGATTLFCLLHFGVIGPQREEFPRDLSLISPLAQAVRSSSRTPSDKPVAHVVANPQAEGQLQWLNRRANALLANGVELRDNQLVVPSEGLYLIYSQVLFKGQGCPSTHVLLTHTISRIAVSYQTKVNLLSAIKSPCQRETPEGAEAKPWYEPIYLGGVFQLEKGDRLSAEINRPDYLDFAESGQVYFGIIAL
# Method in brief: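 THP-1 cells were exposed to compounds for 17 hrs at 37 C, after which secreted TNF-alpha was measured by homogeneous HTRF (TR-FRET) using cryptate- and XL665-labeled anti-TNF-alpha antibodies, read after 3 hr at room temperature.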
# [14] = target: Estrogen receptor (Homo sapiens) (UniProt P03372); assay: qHTS assay for small molecule agonists of estrogen receptor alpha signaling (AID 588514); also: nearly all actives have a fitted effect of over 70% in size
# Chain of Estrogen receptor (Homo sapiens) (P03372 whole entry, looked up): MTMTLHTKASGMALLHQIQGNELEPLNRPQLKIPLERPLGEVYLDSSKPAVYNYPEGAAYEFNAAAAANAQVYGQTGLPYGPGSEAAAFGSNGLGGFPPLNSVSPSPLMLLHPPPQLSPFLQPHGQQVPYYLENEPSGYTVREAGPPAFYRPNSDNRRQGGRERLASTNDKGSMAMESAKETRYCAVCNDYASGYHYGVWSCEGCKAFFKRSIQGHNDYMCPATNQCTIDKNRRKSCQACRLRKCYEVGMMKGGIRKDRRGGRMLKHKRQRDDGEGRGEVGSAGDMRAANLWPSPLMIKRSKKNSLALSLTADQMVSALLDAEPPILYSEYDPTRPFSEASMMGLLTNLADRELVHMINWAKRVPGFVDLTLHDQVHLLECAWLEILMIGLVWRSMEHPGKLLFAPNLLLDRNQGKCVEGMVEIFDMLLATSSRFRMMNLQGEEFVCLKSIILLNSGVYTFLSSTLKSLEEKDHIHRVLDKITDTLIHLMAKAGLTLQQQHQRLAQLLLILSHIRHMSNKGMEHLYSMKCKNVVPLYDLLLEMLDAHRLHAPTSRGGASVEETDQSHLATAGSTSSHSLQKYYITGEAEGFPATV
# Method in brief: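 ER-alpha-UAS-bla GripTite HEK 293 cells in medium with 2% charcoal/dextran-treated FBS were treated with compound titrations at 37 C for 18 hrs; beta-lactamase reporter read by CCF4 fluorescence after 2 hrs at RT.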
# [15] = target: Glucocorticoid receptor (Homo sapiens) (UniProt P04150); assay: qHTS assay for small molecule agonists of glucocorticoid receptor signaling (AID 588532; active = well fitted curve in the direction sought with a large enough effect in the signal ratio, with a control signal flat; the % refers to the signal ratio); settings: HeLa MMTV-bla, beta-lactamase ratio, agonist, 18 h; stronger effect = higher value; percent of dexamethasone control, DMSO zero
# Method in brief: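 HeLa GRE-bla reporter cells; 18 h compound exposure at 37 C; 2 h CCF4 loading at room temperature; fluorescence at 460 and 530 nm; EC50 by Hill equation.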
# [16] = target: Peroxisome proliferator-activated receptor gamma (Homo sapiens) (UniProt P37231); assay: qHTS assay for small molecule agonists of peroxisome proliferator-activated receptor gamma signaling (AID 588536; active = well fitted curve in the direction sought with a large enough effect in the signal ratio, with a control signal flat, not every such curve was filed as active; the % refers to the signal ratio)
# Chain of Peroxisome proliferator-activated receptor gamma (Homo sapiens) (P37231 whole entry, looked up): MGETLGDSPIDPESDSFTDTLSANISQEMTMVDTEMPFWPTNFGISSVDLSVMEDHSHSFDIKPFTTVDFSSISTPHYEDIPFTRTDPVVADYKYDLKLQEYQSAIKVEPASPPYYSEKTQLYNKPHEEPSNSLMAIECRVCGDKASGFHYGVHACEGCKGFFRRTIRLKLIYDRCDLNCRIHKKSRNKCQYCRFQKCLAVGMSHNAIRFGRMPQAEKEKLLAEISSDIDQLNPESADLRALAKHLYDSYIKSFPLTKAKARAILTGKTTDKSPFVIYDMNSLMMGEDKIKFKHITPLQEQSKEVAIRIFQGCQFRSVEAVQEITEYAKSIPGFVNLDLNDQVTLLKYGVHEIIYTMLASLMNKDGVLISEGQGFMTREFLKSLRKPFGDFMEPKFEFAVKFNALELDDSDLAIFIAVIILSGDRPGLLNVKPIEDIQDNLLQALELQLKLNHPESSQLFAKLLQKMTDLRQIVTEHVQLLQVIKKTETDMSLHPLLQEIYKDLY
# Method in brief: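 Test agents, titrated, stimulated HEK293 UAS-bla cells overnight (16 h, 37 C). Substrate CCF4 was then added for two hours at room temperature before fluorescence reading.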
# [17] = target: Peroxisome proliferator-activated receptor gamma (Homo sapiens) (UniProt P37231); assay: qHTS assay for small molecule antagonists of peroxisome proliferator-activated receptor gamma signaling (AID 588537; active = well fitted inhibition curve with a large enough effect in the signal ratio, with a control signal flat, not every such curve was filed as active; the % refers to the signal ratio;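 also: reporter cells co-stimulated with 50 nM rosiglitazone agonist during compound treatment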)
# Method in brief: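 Step one: plate 3000 HEK293 UAS-bla cells per well in medium with 1% stripped serum and hold 6-6.5 h at 37 C. Step two: add compound and 50 nM agonist for 16 h. Step three: CCF4 loading, fluorescence read.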
compound,measurement,setting,value
CCCC[C@@H]1C[C@H]1C(NC(=O)c1cccs1)c1ccc(Cl)cc1 (stereo partly drawn),Potency,[1],inactive
COC(=O)[C@@]1(Cc2ccccc2)[C@H]2c3cc(C(=O)N4CCCC4)n(Cc4ccccn4)c3C[C@H]2CN1C(=O)c1ccccc1,Potency,[1],inactive
same,Potency,[2],0.199 µM (active)
COC(=O)[C@H](C)[C@H]1C[C@]1(C)[C@H](NC(=O)OCc1ccccc1)c1ccccc1,Potency,[1],inactive
same,Potency,[2],2 µM (active)
CC(C)[C@@H](CC(=O)N[C@@H]1CCNC[C@H]1C(=O)N[C@H](CC(=O)N[C@@H](CCC(=O)O)CC(=O)O)Cc1c[nH]c2ccccc12)NC(=O)C[C@H](Cc1c[nH]c2ccccc12)NC(=O)[C@@H]1CNCC[C@H]1N,Potency,[2],inactive
CC(C)C[C@@H](CC(=O)N[C@@H](CCCN)CC(=O)N[C@@H]1CCCC[C@H]1C(=O)N[C@H](CC(=O)N[C@@H](CCC(=O)O)CC(=O)O)CC(C)C)NC(=O)[C@@H]1CCCC[C@H]1N,Potency,[2],inactive
CCC/C=C(\CCC)C(NS(=O)(=O)c1ccc(C(F)(F)F)cc1)c1ccccc1 (stereo not drawn),Potency,[1],inactive
Cc1ccc(S(=O)(=O)Oc2ccc(N=Nc3ccc(-c4ccc(N=Nc5c(O)ccc6cc(S(=O)(=O)O)cc(S(=O)(=O)O)c56)c(C)c4)cc3C)cc2)cc1,Potency,[3],inactive
same,Potency,[4],inactive
same,Potency,[5],inactive
same,outcome,[6],inactive
same,max response,[7],-16.1%
same,max response,[8],-21.4%
same,max response,[9],14.7% (inactive)
same,activation,[10],1.02% (inactive)
same,activation,[11],-0.0057% (inactive)
C=CC(=O)OCCOCCOC(=O)C=C,Potency,[4],44.7 µM (active)
same,Potency,[12],47.3 µM (active)
same,activation,[10],2.89% (inactive)
same,outcome,[13],inactive
CO[C@H]1/C=C/O[C@@]2(C)Oc3c(C)c(O)c4c(O)c(c5c(c4c3C2=O)NC2(CCN(CC(C)C)CC2)N=5)=NC(=O)/C(C)=C\C=C\[C@H](C)[C@H](O)[C@@H](C)[C@@H](O)[C@@H](C)[C@H](OC(C)=O)[C@@H]1C,outcome,[14],inactive
same,Potency,[3],inactive
same,activation,[15],-2.4% (inactive)
same,Potency,[4],inactive
same,Potency,[5],inactive
same,outcome,[6],inactive
same,activation,[10],-4.17% (inactive)
CC/C(=C(\c1ccccc1)c1ccc(OCCN(C)C)cc1)c1ccc(O)cc1,activation,[15],5.28% (inactive)
same,outcome,[6],inactive
same,outcome,[13],inactive
ClC1=C(Cl)C(Cl)(Cl)C(Cl)=C1Cl,outcome,[14],inactive
same,activation,[15],4.1% (inactive) and -7.79% (inactive)
same,outcome,[16],inactive
same,Potency,[17],inactive
same,Potency,[5],inactive
same,outcome,[6],inactive
same,max response,[7],-6.21% and -5.28%
same,max response,[8],5.17% and -3.52%
same,max response,[9],-8.53% (inactive) and -12% (inactive)
same,activation,[11],-0.183% (inactive) and -0.468% (inactive)
same,outcome,[13],inactive
Cc1cc(Nc2ccc(O)cc2)ccc1N,Potency,[3],inactive
same,Potency,[5],inactive
same,outcome,[6],inactive
same,max response,[7],-10.3%
same,max response,[8],-15.7%
same,max response,[9],21.4% (inactive)
